# Measured values as given in PubChem BioAssay (Tox21).
# Unmarked numbers belong to inactive results. Results filed as inconclusive are left out. Where a call stands in place of a potency, no number is given. The source made the active and inactive calls. Unless noted, calls follow the shape of the dose curve; as a rule, active = well fitted curve in the direction sought with a large enough effect in the repeat runs; inconclusive = weak or mixed curves; inactive = no such curve, though single readings can be large; an effect the other way counts as inactive or inconclusive.
# Columns and labels:
# [1] = molecular target: Progesterone receptor (Homo sapiens) (UniProt P06401); test: qHTS assay to identify small molecule agonists of the progesterone receptor (PR) signaling pathway (AID 1346784; calls by dose curve; also: nearly all actives have a fitted effect of over 30% in size)
# Method in brief: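 Seed PR-UAS-bla HEK 293T cells (2% charcoal-stripped FBS), incubate 6 hr at 37C; add compounds in DMSO, 16 hr at 37C; add LiveBLAzer B/G substrate, 2 hr RT; read fluorescence intensity.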
# [2] = molecular target: Progesterone receptor (Homo sapiens) (UniProt P06401); test: qHTS assay to identify small molecule antagonists of the progesterone receptor (PR) signaling pathway (AID 1346795; active = well fitted inhibition curve with a large enough effect in the signal ratio in the repeat runs, not every such curve was filed as active; the % refers to the signal ratio)
# Method in brief: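 Screening used a GripTite HEK293T line with PR-responsive UAS-beta-lactamase. Cells were challenged with compound in the presence of 1 nM R5020 final for 16 hr at 37C; B/G FRET substrate, 2 hr room temperature, fluorescence.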
# [3] = qHTS assay to identify small molecule antagonists of the progesterone receptor (PR) signaling pathway - cell viability counter screen (AID 1346798); also: series mostly up to about 92 µM; nearly all actives have a fitted effect of over 50% in size
# Method in brief: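 Measures cytotoxicity in parallel with the PR antagonist reporter read: HEK293T PR-UAS-bla cells get compound and R5020 for 16 hr, and remaining viable cells are quantified by CellTiter-Glo luminescence.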
# [4] = qHTS assay to identify small molecule agonists of the progesterone receptor (PR) signaling pathway - cell viability counter screen (AID 1346799; calls by dose curve; also: nearly all actives have a fitted effect of over 45% in size)
# Method in brief: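 Using the same plates as the PR reporter screen, HEK293T PR-UAS-bla cells received compounds for 16 hr at 37C and were then lysed with CellTiter-Glo; luminescence was read 30 min later at room temperature.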
# [5] = qHTS assay to identify small molecule antagonists of the TGF-beta/Smad signaling pathway - cell viability counter screen (AID 1346824); also: nearly all actives have a fitted effect of over 50% in size
# Method in brief: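 SBE-bla HEK 293T cells were plated overnight at 37 C, then given compounds in DMSO plus TGF-beta1 (added as 0.25 ng/mL solution) for 5 hr. After the bla read, CellTiter-Glo was added to the same wells and luminescence read after 30 min at room temperature.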
# [6] = qHTS assay to identify small molecule agonists of the TGF-beta/Smad signaling pathway - cell viability counter screen (AID 1346829); also: top concentration of the series differs between compounds; nearly all actives have a fitted effect of over 45% in size
# Method in brief: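 Here the cytotoxicity of library compounds is measured in SBE-bla HEK 293T cells treated for 5 hr, using CellTiter-Glo added to wells already read for the beta-lactamase reporter.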
# [7] = qHTS assay to identify small molecule agonists of the TGF-beta/Smad signaling pathway (AID 1346859; active = well fitted activation curve with a large enough effect in the signal ratio in the repeat runs, not every such curve was filed as active; the % refers to the signal ratio; also: series mostly up to about 77 µM)
# Method in brief: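 Beta-lactamase reporter activity downstream of Smad binding elements was measured in stably transfected HEK 293T cells; compounds were incubated for 5 hr, substrate for 2 hr at room temperature.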
# [8] = molecular target: Thyrotropin-releasing hormone receptor (Homo sapiens) (UniProt P34981); test: qHTS assay to identify small molecule antagonists of the thyrotropin-releasing hormone receptor (TRHR) signaling pathway (AID 1346877; active = well fitted inhibition curve with a large enough effect in the repeat runs, not every such curve was filed as active; also: series mostly up to about 51 µM)
# Method in brief: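 Intracellular calcium fluorescence, read kinetically every second over 3 min, reports TRH-evoked signalling in HEK293 cells carrying TRHR. Test compounds were added 5 min ahead of a 1 nM TRH challenge.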
# [9] = molecular target: Thyrotropin-releasing hormone receptor (Homo sapiens) (UniProt P34981); test: qHTS assay to identify small molecule agonists of the thyrotropin-releasing hormone receptor (TRHR) signaling pathway (AID 1346891; calls by dose curve; also: potency is read from the fitted curve at half-maximal effect;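 as to activation: HEK293 cells expressing TRHR with calcium dye readout; series mostly up to about 58 µM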)
# Method in brief: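 Overnight-plated (18 h, 37 °C, 5% CO2) TRHR-Hek293 cells; 2 h calcium dye at 37 °C; compound in DMSO; 3-min kinetic fluorescence read.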
# [10] = Human pregnane X receptor (PXR) small molecule agonists, qHTS cell viability counter screen (AID 1346977); also: nearly all actives have a fitted effect of over 50% in size
# Method in brief: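 After a 5hr pre-incubation, PXR-Luc HepG2 cells received compounds plus positive control in DMSO and were kept 24hr at 37C. Cell viability was quantified by fluorescence from CellTiter-Fluor added for the final hour.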
# Chain of Progesterone receptor (Homo sapiens) (P06401 whole entry, looked up): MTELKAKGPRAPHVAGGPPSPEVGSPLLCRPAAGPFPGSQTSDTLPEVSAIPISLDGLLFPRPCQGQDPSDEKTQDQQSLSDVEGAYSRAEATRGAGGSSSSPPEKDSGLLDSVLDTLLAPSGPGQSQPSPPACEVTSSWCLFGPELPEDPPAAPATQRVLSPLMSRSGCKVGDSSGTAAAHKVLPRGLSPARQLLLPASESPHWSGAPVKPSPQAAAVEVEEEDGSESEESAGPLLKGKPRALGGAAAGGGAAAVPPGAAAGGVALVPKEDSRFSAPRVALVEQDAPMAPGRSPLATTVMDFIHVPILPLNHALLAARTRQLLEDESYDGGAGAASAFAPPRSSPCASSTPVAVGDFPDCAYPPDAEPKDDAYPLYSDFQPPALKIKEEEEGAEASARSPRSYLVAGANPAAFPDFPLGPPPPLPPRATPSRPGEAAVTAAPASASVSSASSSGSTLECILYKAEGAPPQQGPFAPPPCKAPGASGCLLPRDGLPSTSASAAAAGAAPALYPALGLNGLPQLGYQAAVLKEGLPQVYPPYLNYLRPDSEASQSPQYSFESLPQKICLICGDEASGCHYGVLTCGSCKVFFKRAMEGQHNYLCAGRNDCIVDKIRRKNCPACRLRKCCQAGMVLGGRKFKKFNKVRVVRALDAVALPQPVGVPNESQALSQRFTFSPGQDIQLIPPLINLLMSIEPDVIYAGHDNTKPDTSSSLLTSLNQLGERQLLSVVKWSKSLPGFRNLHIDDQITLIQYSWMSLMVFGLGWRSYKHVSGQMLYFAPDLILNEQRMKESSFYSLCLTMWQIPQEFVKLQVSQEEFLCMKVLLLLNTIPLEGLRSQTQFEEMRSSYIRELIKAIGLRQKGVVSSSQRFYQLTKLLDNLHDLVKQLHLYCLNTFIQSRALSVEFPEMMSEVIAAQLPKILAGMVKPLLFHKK
# Chain of Thyrotropin-releasing hormone receptor (Homo sapiens) (P34981 whole entry, looked up): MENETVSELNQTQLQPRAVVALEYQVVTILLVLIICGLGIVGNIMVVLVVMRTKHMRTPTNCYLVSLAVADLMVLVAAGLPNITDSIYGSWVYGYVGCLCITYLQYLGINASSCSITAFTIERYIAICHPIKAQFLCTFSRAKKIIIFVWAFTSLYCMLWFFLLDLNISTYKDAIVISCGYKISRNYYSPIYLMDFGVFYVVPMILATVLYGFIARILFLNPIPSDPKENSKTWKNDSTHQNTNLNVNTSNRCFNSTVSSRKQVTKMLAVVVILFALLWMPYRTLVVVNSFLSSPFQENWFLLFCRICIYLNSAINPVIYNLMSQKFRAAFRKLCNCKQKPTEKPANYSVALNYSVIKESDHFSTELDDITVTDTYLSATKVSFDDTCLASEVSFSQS
smiles,measurement,setting,value
CN1CCN(c2c(F)cc3c(=O)c(C(=O)O)cn4c3c2OCN4C)CC1,activation,[1],1.06% [at 19 µM]
same,"activity change, negative = inhibition",[2],0.0233% [at 18.9 µM]
same,"activity change, negative = cytotoxicity",[3],10.3% [at 18.9 µM]
same,"activity change, negative = cytotoxicity",[4],0.954% [at 19 µM]
same,"viability change, negative = cytotoxic",[5],1.7% [at 15.8 µM]
same,"activity change, negative = cytotoxicity",[6],-7.56% [at 15.8 µM]
same,activation,[7],-0.914% [at 15.8 µM]
same,"activity, negative = inhibition",[8],2.89% [at 10.5 µM]
same,activation,[9],0.19% [at 11.8 µM]
same,"activity change, negative = cytotoxicity",[10],4.15% [at 19 µM]
Cc1nc2ccccn2c(=O)c1CCN1CCC(C(=O)c2ccc(F)cc2)CC1,Potency,[1],inactive
same,Potency,[2],inactive
same,Potency,[3],inactive
same,Potency,[4],inactive
same,outcome,[5],inactive
same,outcome,[6],inactive
same,outcome,[7],inactive
same,outcome,[8],inactive
same,Potency,[9],inactive
CCOCCn1c(C2CCN(CCc3ccc(C(C)(C)C(=O)O)cc3)CC2)nc2ccccc21,Potency,[1],inactive
same,Potency,[2],inactive
same,Potency,[3],inactive
same,Potency,[4],inactive
same,outcome,[5],inactive
same,outcome,[6],inactive
same,outcome,[7],inactive
same,outcome,[8],inactive
same,Potency,[9],inactive
CCCOCCOCCO,Potency,[1],inactive
same,Potency,[2],inactive
same,Potency,[3],inactive
same,Potency,[4],inactive
same,outcome,[5],inactive
same,outcome,[6],inactive
same,outcome,[7],inactive
C/C(=N/NC(=O)c1ccncc1)C(=O)O,Potency,[1],inactive
same,Potency,[2],inactive
same,Potency,[3],inactive
same,Potency,[4],inactive
same,outcome,[5],inactive
same,outcome,[6],inactive
same,outcome,[7],inactive
same,Potency,[10],inactive
O=C(O)c1cccc(O)c1,Potency,[1],inactive
same,Potency,[2],inactive
same,Potency,[3],inactive
same,Potency,[4],inactive
same,outcome,[5],inactive
same,outcome,[6],inactive
same,outcome,[7],inactive
same,outcome,[8],inactive
same,Potency,[9],inactive
same,Potency,[10],inactive
CNC(=O)N(c1ccccc1)c1ccccc1,Potency,[1],inactive
same,Potency,[2],inactive
same,Potency,[3],inactive
same,Potency,[4],inactive
same,outcome,[5],inactive
same,outcome,[6],inactive
same,outcome,[7],inactive
same,outcome,[8],inactive
same,Potency,[9],inactive
same,Potency,[10],inactive
O=C(O)c1cccnc1C(=O)O,Potency,[1],inactive
same,Potency,[2],inactive
same,Potency,[3],inactive
same,Potency,[4],inactive
same,outcome,[5],inactive
same,outcome,[6],inactive
same,outcome,[7],inactive
same,Potency,[10],inactive
OC/C(Br)=C(\Br)CO,Potency,[1],inactive
same,Potency,[2],inactive
same,Potency,[3],inactive
same,Potency,[4],inactive
same,outcome,[5],inactive
same,outcome,[6],inactive
same,outcome,[7],inactive
same,outcome,[8],inactive
same,Potency,[9],inactive
same,Potency,[10],inactive
O=C1NCCN1,Potency,[1],inactive
same,Potency,[2],inactive
same,Potency,[3],inactive
same,Potency,[4],inactive
same,outcome,[5],inactive
same,outcome,[6],inactive
same,outcome,[7],inactive
same,Potency,[10],inactive
O=S1OCCO1,Potency,[1],inactive
same,Potency,[2],inactive
same,Potency,[3],inactive
same,Potency,[4],inactive
same,outcome,[5],inactive
same,outcome,[6],inactive
same,outcome,[7],inactive
same,outcome,[8],inactive
same,Potency,[9],inactive
same,Potency,[10],inactive
CC(C)CCCC(=O)O,Potency,[1],inactive
same,Potency,[2],inactive
same,Potency,[3],inactive
same,Potency,[4],inactive
same,outcome,[5],inactive
same,outcome,[6],inactive
same,outcome,[7],inactive
C1COCO1,Potency,[1],inactive
same,Potency,[2],inactive
same,Potency,[3],inactive
same,Potency,[4],inactive
same,outcome,[5],inactive
same,outcome,[6],inactive
same,outcome,[7],inactive
same,outcome,[8],inactive
same,Potency,[9],inactive
same,Potency,[10],inactive
CN1Cc2cc(C(=O)N3CCC(C4CCNCC4)CC3)ccc2N[C@@H](CC(=O)O)C1=O,Potency,[1],inactive
same,Potency,[2],inactive
same,Potency,[3],inactive
same,Potency,[4],inactive
same,outcome,[5],inactive
same,outcome,[6],inactive
same,outcome,[7],inactive
same,outcome,[8],inactive
same,Potency,[9],inactive
same,Potency,[10],inactive
C=CC(=O)NCOCC(C)C,Potency,[1],inactive
same,Potency,[2],inactive
same,Potency,[3],inactive
same,Potency,[4],inactive
same,outcome,[5],inactive
same,outcome,[6],inactive
same,outcome,[7],inactive
same,outcome,[8],inactive
same,Potency,[9],inactive
C[N+](C)(C)CCOC(N)=O,Potency,[1],inactive
same,Potency,[2],inactive
same,Potency,[3],inactive
same,Potency,[4],inactive
same,outcome,[5],inactive
same,outcome,[6],inactive
same,outcome,[7],inactive
same,outcome,[8],inactive
same,Potency,[9],3.38 µM (active)
same,Potency,[10],inactive
CC(=O)N(c1onc(C)c1C)S(=O)(=O)c1ccc(N)cc1,Potency,[1],inactive
same,Potency,[2],inactive
same,Potency,[3],inactive
same,Potency,[4],inactive
same,outcome,[5],inactive
same,outcome,[6],inactive
same,outcome,[7],inactive
same,Potency,[10],inactive
Cn1c(=O)c2c(ncn2CC(=O)O)n(C)c1=O,Potency,[1],inactive
same,Potency,[2],inactive
same,Potency,[3],inactive
same,Potency,[4],inactive
same,outcome,[5],inactive
same,outcome,[6],inactive
same,outcome,[7],inactive
same,outcome,[8],inactive
same,Potency,[9],inactive
same,Potency,[10],inactive
C=CC(=C)CCCC(C)(C)OC(C)=O,Potency,[1],inactive
same,Potency,[2],inactive
same,Potency,[3],inactive
same,Potency,[4],inactive
same,outcome,[5],inactive
same,outcome,[6],inactive
same,outcome,[7],inactive
same,outcome,[8],inactive
same,Potency,[9],inactive
same,Potency,[10],inactive
CC(C)C(=O)O,Potency,[1],inactive
same,Potency,[2],inactive
same,Potency,[3],inactive
same,Potency,[4],inactive
same,outcome,[5],inactive
same,outcome,[6],inactive
same,outcome,[7],inactive
CC1=NN(c2ccc(C(=O)O)cc2)C(=O)C1,Potency,[1],inactive
same,Potency,[2],inactive
same,Potency,[3],inactive
same,Potency,[4],inactive
same,outcome,[5],inactive
same,outcome,[6],inactive
same,outcome,[7],inactive
same,outcome,[8],inactive
same,Potency,[9],inactive
same,Potency,[10],inactive
Cc1nc2ccccc2s1,Potency,[1],inactive
same,Potency,[2],inactive
same,Potency,[3],inactive
same,Potency,[4],inactive
same,outcome,[5],inactive
same,outcome,[6],inactive
same,outcome,[7],inactive
O=C1OCCN1/N=C/c1ccc([N+](=O)[O-])o1,Potency,[1],inactive
same,Potency,[2],inactive
same,Potency,[3],inactive
same,Potency,[4],inactive
same,outcome,[5],inactive
same,outcome,[6],inactive
same,outcome,[7],inactive
same,outcome,[8],inactive
same,Potency,[9],inactive
CO[Si](C)(OC)OC,Potency,[1],inactive
same,Potency,[2],inactive
same,Potency,[3],inactive
same,Potency,[4],inactive
same,outcome,[5],inactive
same,outcome,[6],inactive
same,outcome,[7],inactive
same,outcome,[8],inactive
same,Potency,[9],inactive
same,Potency,[10],inactive
